AMA1-RON2 inh – inhibitors of Plasmodium falciparum AMA1-RON2 interaction; AlphaScreen AMA1-biotinylated RON2 peptide binding; Potency, µM (titrated, usually from 58.2 µM), usual class: inhibitors; 360,000 compounds, 0.2% hits; active means well fitted inhibition curve with a large enough effect; inconclusive means small, poorly fitted or top-dose-only effect; inactive means no such curve, though single readings can be large or run the other way; further: nearly all actives have a fitted effect of over 45% in size
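AMA1 (3D7) with his tag at 25 nM final met compounds first, then biotinylated RON2 peptide at 25 nM; detection used donor plus acceptor beads, 10 µg/mL apiece, read by AlphaScreen after 30 min at room temperature.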
Marburg entry inh – Marburg virus entry inhibition | Marburg virus pseudotyped entry inhibition, cell reporter | Potency, µM (highest dose often 37.8 µM), hits mostly inhibitors | 300,000 compounds, 1.8% hits | AID 540276; calls by dose curve; tested in HEK293 cells
Lassa entry inh – blocks Lassa virus binding to or entry into cells; Lassa virus pseudotype entry inhibition, cell reporter; Potency, µM (highest dose often 37.9 µM), actives largely listed as inhibitors; 300,000 compounds, 1.2% hits; calls by dose curve; tested in HEK293 cells; further: nearly all actives have a fitted effect of over 50% in size
Shiga toxin inh – blocks Shiga toxin action in Vero cells; inhibition, % at 38.7 µM; Vero cells, Shiga toxin protein synthesis inhibition reporter; 290,000 compounds, 9.2% hits; AID 2315; in the data active means inhibition mostly above about 28%, no sharp cut-off; inactive means mostly below about 43%
CHX counter – counter-screen for Shiga toxin inhibitors: cycloheximide protein synthesis inhibition | max response, % | cell reporter, cycloheximide protein synthesis inhibition counterscreen | 300,000 compounds, 12% hits; in the data active means max response mostly above about 13%, no sharp cut-off; inactive means mostly below about 14%; further: read at 38.3 µM for the half of the compounds with a filed dose
Numbers stand for hits; . = inactive; ? = inconclusive; / = not tested or not shown. Many of the other results were omitted from the sample, so hits are more common in it than they were.

SMILES	AMA1-RON2 inh	Marburg entry inh	Lassa entry inh	Shiga toxin inh	CHX counter
O=C(Cn1c(O)c(/C=C2\C=Nc3ccccc32)sc1=O)Nc1ccc2c(c1)OCO2	.	.	.	.	29
CNc1ncc(C(=O)c2ccc(Br)cc2)s1	.	?	?	81	44
Cc1nnc(SCc2nnc(-c3cccs3)o2)s1	.	.	?	.	37
Cc1cccc(/C=N/NC(=O)c2cccc(NC(=O)c3ccccc3)c2)n1	.	.	.	.	14
CN=c1scc(-c2cccs2)n1/N=C/c1ccccc1O	.	0.28µM	1.3µM	.	.
O=C(NNC(=O)c1cccc(Cl)c1)NNC(=O)c1cccc(Cl)c1	.	.	.	/	/
Cc1ccc(NC(=O)CC2CCCC2)c(Br)c1	.	?	.	93	42
COc1nnc(-c2ccccc2)s1	.	?	.	41.2	.
Cc1cccc(NC(=O)c2ccc(NC(C)c3ccccc3)c([N+](=O)[O-])c2)n1 (stereo not given)	.	.	.	.	.
CCc1ccc(-c2cn3c(n2)sc2cc(C(=O)NCCc4ccc(OC)cc4OC)ccc23)cc1	/	/	.	/	/
COC(=O)c1sccc1NC(=O)Nc1ccc(C)c(C)c1	.	/	/	72.3	41.4
O=C(Cn1ncc(Cl)c(Cl)c1=O)NC1CCCCC1	.	/	/	/	/
CN(CCc1ccccn1)Cc1ccc(Cl)cc1Cl	.	.	.	.	16.8
Oc1ccccc1C=NNc1nc2ccccc2s1	.	?	?	/	/
CCn1ncc(Cl)c1C(=O)NC(=S)Nc1ccccc1Br	.	.	.	.	33
CC(C)NC(=O)N(C)C[C@@H]1OCc2cnnn2CCCC(=O)N([C@H](C)CO)C[C@@H]1C	.	/	/	/	/
CC1CCCC(C)N1/N=C/c1ccc(Cl)cc1 (stereo not given)	.	.	.	.	.
C/C(=N/NC(=O)c1ccc(-c2ccccc2)cc1)c1cccc(O)c1	.	.	.	.	.
S=C(Nc1ccc(Cl)cc1Cl)N1CCCCC1	.	?	.	.	17
CCN1C(=O)/C(=C/N2CCc3ccccc3C2)SC1=S	.	.	.	.	15.7
O=C(Nc1ccc([N+](=O)[O-])cc1)OC1CCS(=O)(=O)C1 (stereo not given)	.	/	/	/	/
O=C(NCC(=O)N(c1ccc(Cl)cc1)C(C(=O)NC1CCCC1)c1ccncc1)c1ccco1 (stereo not given)	.	.	.	.	.
CC(=O)c1cc2c(cc1NC(=O)c1ccc(Cl)cc1)OCCO2	.	.	.	/	.
Cc1nn2cc(-c3ccc(-c4ccccc4)cc3)nc2s1	.	?	11µM	.	26
CCCC#Cc1ccc2c(c1)COc1c3ccccc3nn1-2	.	/	/	/	/
SMILES	AMA1-RON2 inh	Marburg entry inh	Lassa entry inh	Shiga toxin inh	CHX counter
O=C(Nc1ccc(S(=O)(=O)N2CCc3ccccc32)cc1)c1ccco1	.	.	7.3µM	.	.
COc1ccc(C)cc1NCC(=O)Nc1ccc(C(C)(C)C)cc1	?	.	.	.	.
COc1ccc(NC(=O)Cn2cc(C(=O)c3cccs3)c3ccccc32)cc1	/	/	.	/	/
COc1ccc(-c2ccn(-c3cccc(F)n3)n2)cc1	.	10µM	?	98	48
O=C(Nc1ccccc1)OCc1ccccn1	.	.	.	57.0	26.0
COc1ccc(C2=C(N)c3ccccc3C2=O)cc1	.	.	.	.	42
CCC(C(=O)Nc1ccc(C)c(C)c1)n1c(=O)c(C(F)(F)F)nc2ccccc21 (stereo not given)	/	/	.	/	/
Cc1cc([N+](=O)[O-])ccc1-c1ccc(C2Nc3ccccc3C(=O)N2O)o1 (stereo not given)	.	?	?	.	.
Cc1cc(/C=C2\NC(=S)NC2=O)c(C)n1-c1cccnc1	.	.	?	.	.
O=C(CNC(=S)NC(=O)c1ccccc1Br)c1ccccc1	.	.	.	.	.
O=C(O)c1ccc(NC(=O)c2cc3ccccc3o2)cc1	.	/	.	.	21
Cc1ccc(N2CCN(C(=O)C3CCC(=O)N(Cc4ccc(Cl)cc4)C3)CC2)c(C)c1 (stereo not given)	.	.	?	.	.

High-throughput results as filed in PubChem BioAssay.
